Compound activity (PubChem)
This is a sample that favours compounds with a hit; in the whole collection about 2.8% have one here.
PglD DTNB – C. jejuni PglD acetyltransferase inhibitors, primary screen, biochemical, DTNB colorimetric, single point. AID 602405, 2012. UDP-N-acetylbacillosamine N-acetyltransferase PglD (Campylobacter jejuni). actives 0.098% (n = 360,000). inhibition, % at 12.5 µM. purified PglD enzyme, DTNB colorimetric CoA detection; in the data active means inhibition above about 16%, passing the limit was not always enough
CDK5 p35 inh – inhibitors of human CDK5/p35 kinase, primary screen, biochemical, single concentration; AID 488839, 2010; inhibition, % at 10 µM; Recombinant CDK5/p35, ADP-Glo luminescence, 60 min; actives 0.01% (n = 330,000);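 active means highest replicate inhibition of at least 50% and at least 75% of replicates reaching 50%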
SIRT5 inh – SIRT5 desuccinylase inhibitors, primary screen, biochemical, fluorescence imaging, single point, set 5; Purified SirT5, succinyl-peptide AMC, trypsin-coupled fluorescence; AID 652115, 2013; inhibition, % at 15 µM; actives 1.1% (n = 330,000); NAD-dependent protein deacylase sirtuin-5, mitochondrial (Homo sapiens), Q9NXA8; in the data active means inhibition above about 15%
FGF22 binding – binders of human FGF22 protein, primary screen, FGF22 synaptogenesis inhibitor project, biophysical, thermal shift, single point; Fibroblast growth factor 22 (Homo sapiens), Q9HCT0; recombinant FGF22 thermal shift, SYPRO orange fluorescence; percent of sucrose octasulfate shift, DMSO zero; activity (Tm shift, normalised), % at 9.99 µM; actives 1.5% (n = 340,000);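 active means mean Tm shift, scaled 0 neutral to 100 positive control, at about 1.3% or above, every replicate too, limit read from the data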
Target sequence (Q9HCT0 whole entry, looked up): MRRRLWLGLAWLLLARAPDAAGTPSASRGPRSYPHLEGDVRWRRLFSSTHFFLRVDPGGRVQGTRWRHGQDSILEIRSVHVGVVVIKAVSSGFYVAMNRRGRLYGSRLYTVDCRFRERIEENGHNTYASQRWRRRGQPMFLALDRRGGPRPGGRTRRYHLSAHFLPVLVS
dFosB act-1 – activators of delta FosB homodimer, primary screen, biochemical, fluorescence polarization, TAMRA-CDK5 oligo, single point | AID 493131, 2011 | Protein FosB (Mus musculus), P13346 | purified delta FosB; percent of positive-control signal above neutral wells | activation, % at 25 µM | actives 0.99% (n = 340,000);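 active means mean activation above about 17%, with every replicate also reaching it, limit read from the data, passing the limit was not always enough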
Target sequence (P13346 whole entry, looked up): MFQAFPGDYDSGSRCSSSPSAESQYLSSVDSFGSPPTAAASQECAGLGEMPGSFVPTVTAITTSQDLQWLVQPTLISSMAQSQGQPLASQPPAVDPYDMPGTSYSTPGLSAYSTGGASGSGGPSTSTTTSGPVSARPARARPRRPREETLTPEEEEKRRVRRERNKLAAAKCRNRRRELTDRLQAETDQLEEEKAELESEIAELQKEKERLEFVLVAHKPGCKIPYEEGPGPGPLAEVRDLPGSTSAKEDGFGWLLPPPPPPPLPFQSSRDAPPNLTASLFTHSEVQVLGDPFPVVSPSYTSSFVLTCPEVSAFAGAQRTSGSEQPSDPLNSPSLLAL
PvdQ acylase – P. aeruginosa PvdQ acylase inhibitors, primary screen, biochemical, fluorescence, plate reader and imaging, single point. purified PvdQ acylase. inhibition, % at 10 µM. actives 0.063% (n = 340,000). AID 488965, 2010; in the data active means inhibition above about 30%, passing the limit was not always enough
dFosB act-2 – activators of mouse delta FosB DNA binding, confirmation, biochemical, fluorescence polarization, TAMRA-CDK5 oligo, cherry-picked samples; shares compounds with dFosB act-1; 2,400 tested, under 10 active; activation, % at 24.9 µM; purified delta FosB; normalised: neutral wells 0, positive control 100;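 active means highest replicate activation at or above 34% and every replicate reaching that threshold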;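 further: higher polarization means more probe DNA bound by delta FosB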
Each line names hits and unclear results; the compound was inactive in the other large screens (follow-up assays come after a bar, where shown).

Cc1cc([N+](=O)[O-])ccc1NC(=O)Nc1ccc(F)cc1F	dFosB act-1 24.4 (no result: PglD DTNB) | dFosB act-2 inactive
COc1ccc(S(=O)(=O)N(C)C[C@H]2Oc3ccc(NC(=O)CCC(F)(F)F)cc3CC(=O)N([C@@H](C)CO)C[C@H]2C)cc1	none (no result: CDK5 p35 inh, dFosB act-1, PvdQ acylase)
Cn1ncc2c(Nc3ccc(Br)cc3)nc(Nc3ccc(Br)cc3)nc21	dFosB act-1 53.2 | dFosB act-2 inactive
COc1cc2[nH]c(=O)c(C(=O)NCCCN3CCCCC3)c(O)c2cc1OC	dFosB act-1 26 (no result: SIRT5 inh, FGF22 binding) | dFosB act-2 inconclusive
CO[C@H]1CN(C)C(=O)c2cc(NC(=O)CC(F)(F)F)ccc2OC[C@H](C)N(C(=O)c2ccccc2F)C[C@H]1C	none (no result: PglD DTNB, CDK5 p35 inh, SIRT5 inh, dFosB act-1, PvdQ acylase)
CCc1nn(CC(=O)NCCC2=CCCCC2)c(=O)c2cc3cc(F)ccc3n12	dFosB act-1 41 | dFosB act-2 inactive
C[C@@H]1CN([C@H](C)CO)C(=O)c2cc(NS(=O)(=O)c3ccccc3)ccc2O[C@@H](C)CCCCO[C@H]1CN(C)C(=O)NC1CCCCC1	none (no result: CDK5 p35 inh, dFosB act-1, PvdQ acylase)
Cc1cc2nc(-c3ccccc3O)[nH]c2cc1C	none
O=C(c1ccccc1F)N1CC[C@H]2[C@H](CO)Nc3ccc(-c4ccc(F)cc4)cc3[C@H]21	none (no result: CDK5 p35 inh, dFosB act-1, PvdQ acylase)
CN1C[C@H](O)COC[C@H]2O[C@@H](CC(=O)NC3CCC3)CC[C@@H]21	none (no result: CDK5 p35 inh, dFosB act-1, PvdQ acylase)
COCC(=O)N1[C@@H](C#N)[C@H](c2ccc(-c3cccc(F)c3)cc2)[C@@H]1CO	none (no result: CDK5 p35 inh, dFosB act-1, PvdQ acylase)
CCOc1ccc(CNC(=O)Cn2nc(C)c3c(C)n(-c4ccc(C)cc4)nc3c2=O)cc1	dFosB act-1 59 | dFosB act-2 inactive
COCC(=O)Nc1ccc2c(c1)C(=O)N(C)[C@H]1CC[C@@H](CC(=O)NCC3CCCCC3)O[C@H]1CO2	none (no result: CDK5 p35 inh, dFosB act-1, PvdQ acylase)
O=C(OCC(O)C(O)C(O)C(SCc1ccccc1)SCc1ccccc1)c1ccccc1 (configuration not stated)	dFosB act-1 23 | dFosB act-2 inactive
COc1ccccc1C(=O)Nc1ccc2c(c1)C(=O)N(C)[C@H]1CC[C@@H](CC(=O)NCc3ccc(Cl)c(Cl)c3)O[C@H]1CO2	none (no result: CDK5 p35 inh, dFosB act-1, PvdQ acylase)
NCCNc1ccc([N+](=O)[O-])c(Sc2nc3ccccc3[nH]2)c1	dFosB act-1 25 (no result: PglD DTNB, SIRT5 inh, FGF22 binding) | dFosB act-2 inactive
CCOC(=O)N1CCN(C2=Nc3cccc4cccc2c34)CC1	dFosB act-1 22 (no result: SIRT5 inh, FGF22 binding) | dFosB act-2 inactive
O=C(C[C@H]1C=C[C@@H](NS(=O)(=O)c2ccccc2)[C@@H](CO)O1)N1CCc2ccccc2C1	none (no result: CDK5 p35 inh, dFosB act-1, PvdQ acylase)
CCOC(=O)C1=C(C)N=c2s/c(=C\c3ccc(OCC(=O)O)cc3)c(=O)n2C1c1ccc(Cl)cc1 (configuration not stated)	none
CCNC(=O)C[C@@H]1CC[C@H]2[C@@H](COC[C@@H](O)CN2Cc2ccncc2)O1	none (no result: CDK5 p35 inh, SIRT5 inh, dFosB act-1, PvdQ acylase)
CCCCNc1cc(NC(C)=O)cc2cc(OC)c(OC)cc12	none (no result: SIRT5 inh, FGF22 binding)
Cc1nonc1NC(=O)c1oc2ccc(F)cc2c1C	dFosB act-1 29 | dFosB act-2 inactive
CCO[C@H]1OC(C(=O)NCc2nc3ccccc3[nH]2)=C[C@@H](c2csc3ccccc23)[C@@H]1CCCO	none
CCOC(=O)N/N=C/c1c(F)cccc1F	none (no result: SIRT5 inh, FGF22 binding)
O=S(=O)(c1ccc(Cl)cc1)N1[C@@H]2CNC[C@H]1C2c1ccc(-c2cccc(F)c2)cc1 (some centres not stated)	none (no result: PglD DTNB, CDK5 p35 inh, dFosB act-1, PvdQ acylase)
COC(=O)c1ccc(NC(=O)c2c(C(=O)Nc3ccccc3)sc3nc(C)cc(=O)n23)cc1	dFosB act-1 92 (no result: PglD DTNB) | dFosB act-2 inactive
O=C(Cn1cnc2c(nnn2Cc2ccc(F)cc2)c1=O)NCc1ccccc1	none (no result: PglD DTNB)
O=C(COC(=O)c1ccccc1O)Nc1cccc2ccccc12	dFosB act-1 39.5 | dFosB act-2 inactive
O=C(COC(=O)c1ccc2c(c1)C(=O)N(c1cccc3ncccc13)C2=O)c1ccc(Cl)cc1	FGF22 binding 43.6, dFosB act-1 65.0 | dFosB act-2 inactive
COc1cc(/C=N/NC(=O)c2cccc([N+](=O)[O-])c2)ccc1OCc1ccc(C)cc1	dFosB act-1 49.6 (no result: SIRT5 inh, FGF22 binding) | dFosB act-2 inactive
C/C=C/c1ccc2c(c1)O[C@@H](CN(C)C(=O)Nc1ccc(F)cc1)[C@H](C)CN([C@H](C)CO)S2(=O)=O	none (no result: CDK5 p35 inh, FGF22 binding, dFosB act-1, PvdQ acylase)
C[C@H]1CCCCO[C@H](CN(C)Cc2ccc(C(F)(F)F)cc2)[C@@H](C)CN([C@@H](C)CO)C(=O)c2cc(N(C)C)ccc2O1	none (no result: CDK5 p35 inh, dFosB act-1, PvdQ acylase)
CCN1Cc2c(/C=C/c3ccccc3)nc3ccc(OC)cc3c2N(c2cccc(Cl)c2)C1	dFosB act-1 21.1 (no result: PglD DTNB) | dFosB act-2 inactive
O=C(CSc1nc(-c2cccs2)nc2ccccc12)NC1CCS(=O)(=O)C1 (configuration not stated)	dFosB act-1 34 | dFosB act-2 inactive
O=C(Cn1cnc2c(nnn2-c2ccccc2)c1=O)NCc1ccc(F)cc1	dFosB act-1 19 | dFosB act-2 inactive
COc1ccc(NC(=O)Nc2ccc3c(c2)C(=O)N([C@H](C)CO)C[C@H](C)[C@H](CN(C)C)OCCCC[C@H](C)O3)cc1	none (no result: CDK5 p35 inh, dFosB act-1, PvdQ acylase)
CCN(CC)Cc1cc2[nH]c3c4ccc(Cl)cc4ncc3c2cc1OC	dFosB act-1 24.0 | dFosB act-2 inactive
O=C(NNC(=O)c1c(O)c2ccccc2[nH]c1=O)c1ccccc1	dFosB act-1 83 | dFosB act-2 inactive
C/C=C/c1ccc([C@H]2[C@H](CO)N(C(C)=O)[C@H]2CN(C)S(C)(=O)=O)cc1	none (no result: CDK5 p35 inh, SIRT5 inh, FGF22 binding, dFosB act-1, PvdQ acylase)
O=C(Nc1nc(-c2nc3ccccc3s2)cs1)c1ccco1	dFosB act-1 78.5 | dFosB act-2 inactive
COc1ccc(N(CC(=O)N2CCc3ccccc32)S(=O)(=O)c2c(C)n[nH]c2C)cc1	dFosB act-1 36.5 (no result: SIRT5 inh, FGF22 binding) | dFosB act-2 inactive
CC(=O)Nc1ccc(NC(=O)CSc2nnc(NC(=O)Cc3ccc(F)cc3)s2)cc1	dFosB act-1 24 | dFosB act-2 inactive
CN(C)CC(=O)N1CCCCN2[C@@H](CO)[C@@H](c3ccc(/C=C/c4ccccc4)cc3)[C@@H]2C1	none (no result: CDK5 p35 inh, dFosB act-1, PvdQ acylase)
CCOc1cc(/C=N/NC(=O)C(=O)NCc2ccc3c(c2)OCO3)ccc1OCC(=O)N1CCOCC1	dFosB act-1 19.7 | dFosB act-2 inactive
O=C(CSc1n[nH]c(-c2ccco2)n1)Nc1sc2c(c1C(=O)Nc1ccccc1)CCCC2	dFosB act-1 25.2 (no result: SIRT5 inh, FGF22 binding) | dFosB act-2 inactive
